Results: PubChem BioAssay AID602250 (The Scripps Research Institute Molecular Screening Center, 2012)
Hit rate of the full screen: of about 360,000 compounds, about 2,200 (0.61%) were called active. Only a selection was taken, and actives are over-represented in it overall. Unmarked numbers belong to inactive results.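 Rule for the calls: active = inhibition above a per-plate cutoff, the plate's mean sample inhibition plus 3 SD (cut at about 24% in these data); inactive = the rest.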

Assay: calcium signal blockers in parental CHO-K1 cells – cell-based, Fluo-8 calcium fluorescence, full deck, 1536-well, counter-screen for M1 antagonist project, primary screen (AID 602250);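 note: 0% = DMSO plus EC80 ATP and 100% = DMSO alone without ATP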
Settings: ATP-induced calcium, Fluo-8 fluorescence, at 3 µM, active compounds read high

SMILES	inhibition
CCOC(=O)C1=CC[C@@H](c2ccccc2)N(S(=O)(=O)c2ccc(C)cc2)[C@H]1c1ccc(CC)cc1	11.1%
O=C(Nc1nnc(C2CC2)s1)c1ccccn1	-5.35%
CCC(CC)C(=O)Nc1cc(C(=O)OC)cc(C(=O)OC)c1	-1.71%
N/C(=N\OC(=O)/C=C/c1ccccc1)c1ccc(Br)cc1	24.5% (active)
CC(C)c1nc(SCC(=O)NC(=O)NC(C)(C)C)n[nH]1	-2.13%
COCC(C)NC(=O)c1ccc(-n2nc(C(F)(F)F)cc2-c2cccs2)cc1 (stereo not drawn)	-4.35%
O=C(Nc1ccncc1)c1cc2ccccc2o1	23.7% (active)
CCOC(=O)C1=CC[C@@H](c2ccccc2)N(S(=O)(=O)c2ccc(C)cc2)[C@H]1c1cccc(OC)c1	8.14%
O=C1CC(c2ccccc2)=NN1c1ccc([N+](=O)[O-])cc1	26.7% (active)
COCCn1c(Cc2cccn2C)nnc1SCC(=O)Nc1nccs1	-7.19%
CCCCn1c(=S)[nH]c2cc(S(=O)(=O)N3CCCCC3)ccc21	-12.6%
COc1ccc(CC(=O)Nc2nc(-c3ccc(F)c(F)c3)cs2)cc1OC	32.9% (active)
Cc1sc(NC(=O)C2=COCCO2)c(C#N)c1C	-16.8%
CCC1(C(=O)c2ccccc2)C(c2cccc([N+](=O)[O-])c2)C1(C(=O)OC)C(=O)OC (stereo not drawn)	-5.15%
COc1ccc(CN(C)C(=O)c2cc(-c3ccc(C)cc3C)nc3ccccc23)c(OC)c1OC	5.32%
Cc1cc(-c2nnc(SCC(=O)Nc3ccc(S(N)(=O)=O)cc3)n2N)n[nH]1	-13.8%
CCOC(=O)[C@H]1[C@H]2COc3ccc(Br)cc3[C@@H]2N2C(=O)CN(C)C(=O)[C@@]12C	-3.65%
Cc1csc(NC(=O)C2CCCN2C(=O)OCC(C)C)n1 (stereo not drawn)	17%
Cc1c(Cl)cccc1NC(=O)Nc1ccc(C(=O)N2CCCC2)cc1	-18.4%
O=C(Nc1ccc(Cl)cc1)OCc1cc(-c2ccccc2)on1	7.62%
Cc1ccc2nc(NC(=O)CSc3nc(=O)n(CCCN(C)C)c4c3CCC4)sc2c1	-19.7%

SMILES	inhibition
O=C(COC(=O)C1(c2ccc(F)cc2)CCCC1)N1CCNC1=O	-20.1%
CN(Cc1cccnc1)C(=O)c1cc(COc2ccc3ncccc3c2)on1	37.4% (active)
Cc1nc(CN(C)C(=O)CC2C(=O)NCCN2Cc2ccc(F)cc2)cs1 (stereo not drawn)	-6.22%
CC1(C(=O)O)CCC(C(=O)Nc2ccc(Cl)c(Cl)c2)C1(C)C (stereo not drawn)	-12.5%
CCN(CC(=O)NCc1cccs1)C(=O)/C=C/c1ccc(C)cc1	-10.9%
COc1cc(O)c2c(=O)c3c(O)c(O)ccc3oc2c1OC	-9.49%
CCC1Oc2ccc(Cl)cc2N(CC(=O)O)C1=O (stereo not drawn)	-18.5%
CCSc1nsc(NC(=O)Nc2cccc(C(C)=O)c2)n1	30.8% (active)
CCOC(=O)N/N=C1\CC(C)S(=O)(=O)c2ccc(Cl)cc21 (stereo not drawn)	-8.64%
Cc1c(NC(=O)Nc2ccccc2Cl)sc(=S)n1C	24.7% (active)
O=C(Cn1nc(C(F)(F)F)c2c1CCC2)NCc1ccc(F)cc1	25% (active)
CCOC(=O)c1c(N=CN(C)C)c(C#N)c2n1CCCC2	-8.04%
COc1cc(CNc2ncn[nH]2)ccc1OCc1ccccc1C	-1.69%
COc1cc(Nc2nc3ccc(Cl)cc3n3cnnc23)cc(OC)c1OC	28.9% (active)
COc1ccc(-c2nn(-c3ccccc3)cc2C(=O)Nc2nccs2)cc1OC	33.9% (active)
O=C(CN(c1ccc2c(c1)OCCO2)S(=O)(=O)c1ccccc1)Nc1ccc2c(c1)OCO2	30.7% (active)
Cc1ccc(OCc2cc(C(=O)N(C)CCn3ccnc3C)no2)cc1C	-1.34%
Cc1cc(C)c2oc(C(=O)Nc3ccc(S(=O)(=O)Nc4nccc(C)n4)cc3)cc(=O)c2c1	-10.7%
COc1ccc(S(=O)(=O)Nc2ccc3oc(C)c(C(C)=O)c3c2)cc1	9.32%
COc1ccccc1C(=O)Nc1cccc(C(=O)N2CCOCC2)c1	-9.07%
CCOC(=O)C1(C)CCCN(C(=O)c2cccc(Cl)c2)C1 (stereo not drawn)	-16.1%

SMILES	inhibition
CCC(C)(C(=O)Nc1ccccc1C)N(C(=O)CNC(C)=O)c1ccc(C)cc1 (stereo not drawn)	-1.48%
c1ccc(C(=NNc2nc3ccccc3s2)c2ccccn2)cc1	35.5% (active)
CCOC(=O)c1c(NC(=O)C2CC=CCC2C(=O)O)sc(C)c1CC (stereo not drawn)	-0.11%
CN(Cc1cnccn1)C(=O)c1cc(COc2cccc(C(F)(F)F)c2)on1	-4.38%
CCc1nnc(NC(=O)CSCc2cc(=O)n3cc(C)sc3n2)s1	-12.4%
COc1ccc(C(=O)C2CCCN(C(=O)c3cc(C)on3)C2)cc1F (stereo not drawn)	-2.55%
NS(=O)(=O)c1ccc(NC(=O)COC(=O)CCc2c[nH]c3ccccc23)cc1	0.38%
COc1ccc(NS(=O)(=O)c2ccc(N3CCN(CCO)CC3)c([N+](=O)[O-])c2)cc1	4.94%
O=C(c1ccc(S(=O)(=O)NCc2ccco2)cc1)N1CCN(c2ccccc2)CC1	-11.5%
N/C(=N\OC(=O)Cc1ccccc1[N+](=O)[O-])c1ccc(Br)cc1	-3.46%
CC(C)(C)C(=O)Nc1ccc(C(=O)N/N=C/c2ccccc2OC(=O)c2ccc(Cl)cc2Cl)cc1	13.2%
Cc1ccc(S(=O)(=O)N2CCN(C(=O)c3cccs3)CC2)cc1	-9.88%
CS(=O)(=O)c1ccccc1C(=O)Nc1ccc2sccc2c1	-10.2%
c1ccc2c(c1)OCC(CNc1ncnc3nc[nH]c13)O2 (stereo not drawn)	44.4% (active)
COC(=O)Cc1c(O)ccn(Cc2cccc(C(F)(F)F)c2)c1=O	-6.45%
COC(=O)c1ccc(-c2c(-c3ccccc3)ncc3cc(OC)c(OC)cc23)cc1	8.1%
Cc1noc(C)c1S(=O)(=O)Nc1cc(C(F)(F)F)ccc1N1CCOCC1	3.45%
O=C(COC(=O)c1ccc(F)cc1)NCC1COc2ccccc2O1 (stereo not drawn)	-5.85%
CC(C)OCCCNc1ncnc2c1[nH]c1ccc(F)cc12	26.5% (active)
CCc1ccccc1NC(=O)c1ccc2c(c1)CCN2S(C)(=O)=O	4.89%
COc1cc(C(c2c(NC(=O)c3ccco3)sc(C)c2C)N2CCOCC2)cc(OC)c1OC (stereo not drawn)	5.36%
